One may read the AC50 as the concentration at which the activity in the assay is half-maximal.

Our source for the outcome and AC50 values is PubChem BioAssay (EPA / NIEHS).

Calls of active or inactive are those of the source. The calls were made as follows: active = hit-call score of the fitted dose curve at least 0.9, where 1 is the maximum; inactive = score below 0.9.

The experiment can be described thus: CCTE_Shafer_MEA_dev_burst_duration_mean: CCTE's Neural Network Formation Assay for Mean Burst Duration, Shafer Lab (AID 2284045).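 As to AC50: curve fitted for loss meaning shorter burst duration than DMSO.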 The protocol: CCTE_Shafer_MEA_dev assay is conducted using Axion Biosystems 48 well microelectrode array (MEA) plates and Maestro recording system. Each well of the MEA plate contains a grid of 16 microelectrodes embedded in the culture surface. Electrically active cells, such as neurons, can be cultured over the electrodes, and electrical activity in these cells can be recorded extracellularly. The spontaneous firing of neurons is captured from each electrode on a microsecond timescale providing both temporally and spatially precise data. […] The CCTE_Shafer_MEA_dev assay uses primary cultures of rat cortical neurons. Recordings are made on days post-plating 5, 7, 9 and 12. As these cultures mature over time, neural networks develop functional activity and form cohesive networks in which electrical activity can be highly coordinated. CCTE_Shafer_MEA_dev_burst_duration_mean is 1 of 19 assay components of the CCTE_Shafer_MEA_dev assay. It measures the average time interval from the first spike (action potential firing) to the last spike in a singe-electrode burst (temporally-clustered group of spikes) during a recording in a microelectrode array (MEA) using Axion Biosystems Maestro 768 channel amplifier with the AxIS adaptive spike detector. The mean burst duration is averaged across the actively bursting electrodes to report a well-mean value. To collapse across multiple recordings made on days post-plating 5, 7, 9 and 12, the trapezoidal area-under-the-curve of the component is calculated.Data from the assay component CCTE_Shafer_MEA_dev_burst_duration_mean was analyzed into 1 assay endpoint. This assay endpoint, CCTE_Shafer_MEA_dev_burst_duration_mean, was analyzed in the negative analysis fitting direction relative to DMSO as the negative control and baseline of activity. Using a type of functional reporter, gain or loss-of-signal activity can be used to understand electrical activity.
On the day prior to culture, each well was coated thoroughly with 150 uL of 0.05% polyethyleneimine (PEI, Sigma Cat P3143) in 50 mM HEPES (Sigma Cat H7523) at a pH of 8. The plate was incubated at 37C for one hour. PEI was rinsed out with 500 uL of sterile water three times. Plates were stored at 4C until the day of culture. This culture was plated at a seeding density of 1.5 x 10^5 cells/well on a 48-well MEA plate, prepared as described above. Cells were administered via a 25 uL media/laminin ([…]; Sigma Cat L2020-1MG) drop directly onto the microelectrode array, as adding the cells with the laminin results in better attachment than pre-coating with laminin. After 2 hours, an additional 475 uL of cortical media was added and the cells returned to the incubator. Exposure starts at day 0 of plating and is continued over twelve days of network development until the experiment is terminated. Cells are fed with fresh medium on DIV 5 and 9, following the recordings on those days. The entire volume of media in the well is exchanged and any vehicle or compound treatment is renewed. Complete details are found in OP-NHEERL/ISTD/SBB/TJS/2015-03-r0 (available on request, email shafer.tim@epa.gov). Measurement of the electrical activity is non-invasive, and recordings can be made from the same plate over multiple different days of the culture. In cortical neurons, this allows for the measurement of extracellular action potentials over the period during which networks form in the MEA plate.
For the compound `OCC(F)(F)OC(F)(F)C(F)(F)OC(F)(F)C(F)(F)OC(F)(F)CO`, the compound was called inactive.
With `O=P1(N(CCCl)CCCl)NCCCO1` (centres undefined), the outcome was inactive.
The same measure, in the same setting: next, `OCC(F)(F)OC(F)(F)C(F)(F)OC(F)(F)CO`: “inactive”.
Same read-out and setting: next, `CCCCC(CC)COC(=O)c1c(Br)c(Br)c(Br)c(Br)c1C(=O)OCC(CC)CCCC` (centres undefined): “inactive”; `O=P(Oc1ccccc1)(Oc1ccccc1)Oc1ccccc1`: “inactive”; `CC(C)(C)c1ccccc1OP(=O)(Oc1ccccc1)Oc1ccccc1`: “inactive”.
Same read-out and setting: next, `CC(O)C(F)(F)C(F)(F)F` (centres undefined): “inactive”; `O=S(=O)(c1ccc(O)cc1)c1ccc(O)cc1`: “inactive”.
With `O=C(O)C=CC(F)(C(F)(F)F)C(F)(F)F`, the compound was called inactive.
On to `c1cc2c3c(cccc3c1)CC2`, for which the result was inactive.
Consider `C=CC(=O)OCC(F)(F)C(F)F`, for which the AC50 is 8.76 µM (active).
With `O=C(O)C(F)(F)C(F)(F)C(=O)O`, the result was inactive.
Take `O=C(O)C1C(C(=O)O)C2(Cl)C(Cl)=C(Cl)C1(Cl)C2(Cl)Cl` (centres undefined): the outcome was inactive.
On the same count and under the same terms, next, `O=C(O)C(F)(OC(F)(F)C(F)(F)C(F)(F)F)C(F)(F)F` (centres undefined): “inactive”.
Same read-out and setting: next, `OCC(F)(F)OC(F)(F)C(F)(F)OC(F)(F)C(F)(F)OC(F)(F)F`: “inactive”; `O=C(O)C(F)(F)OC(F)(F)C(F)(F)OC(F)(F)F`: “inactive”.
The same measure, in the same setting: next, `ClC1=C(Cl)C2(Cl)C3C(Cl)C(Cl)CC3C1(Cl)C2(Cl)Cl` (centres undefined): “inactive”.
For the compound `CCOc1ccc(C(C)(C)COCc2cccc(Oc3ccccc3)c2)cc1`, the compound was classed as inactive.
On the same count and under the same terms, next, `CCOP(=S)(OCC)SCSCC`: “inactive”; `O=C(O)C(F)(F)OC(F)(F)C(F)(F)OC(F)(F)C(=O)O`: “inactive”.
The same measure, in the same setting: next, `CCCCC(CC)COP(=O)(Oc1ccccc1)Oc1ccccc1` (centres undefined): “inactive”.
Turning to `CO/N=C(/C(=O)OC)c1ccccc1COc1ccccc1C`, the concentration at half-maximal activity (AC50) is 0.863 µM (active).
For the compound `c1ccc(OP(Oc2ccccc2)Oc2ccccc2)cc1`, the outcome was inactive.
`CCC1(c2ccccc2)C(=O)N=C(O)NC1=O` (centres undefined): the compound was classed as inactive.
